ssDAF-12 act: activators of S. stercoralis DAF-12 nuclear receptor. 370,000 compounds, 1% hits. activation, % at 6.8 µM. HEK293 ssDAF-12/GRIP1 lit1-tk-luc reporter, luminescence; % of 3 µM dafachronic acid response;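 active means activation above the mean over all tested compounds plus 3 SD, cut at about 0.9% in these data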;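 further: 0% = DMSO-only wells and 100% = 3 µM delta7-dafachronic acid wells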
DAX1 inh-1: inhibits human nuclear receptor DAX1; inhibition, % at 6.75 µM; HEK293 Gal4-DAX1 luciferase reporter, luminescence; 340,000 compounds, 0.99% hits;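 active means inhibition above the mean over all tested compounds plus 3 SD, cut at about 4.2% in these data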;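 further: 0% = DAX1-transfected cells with DMSO and 100% = empty-vector control cells with DMSO; inhibition shows as a rise in luminescence from relieved DAX1 repression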
Target sequence (P51843 207-470 limits assumed): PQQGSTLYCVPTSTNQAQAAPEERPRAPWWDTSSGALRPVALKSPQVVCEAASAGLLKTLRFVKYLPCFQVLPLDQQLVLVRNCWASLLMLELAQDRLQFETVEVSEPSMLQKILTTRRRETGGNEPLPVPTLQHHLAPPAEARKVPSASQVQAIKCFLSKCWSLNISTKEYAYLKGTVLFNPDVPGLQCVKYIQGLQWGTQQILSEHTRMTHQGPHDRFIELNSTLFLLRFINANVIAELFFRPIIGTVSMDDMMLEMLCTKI
hcDAF12 agonist: activates DAF-12 receptor from parasite H. contortus; activation, % at 6.8 µM; 370,000 compounds, 1.4% hits; HEK293 hcDAF-12 lit1-tk-luc reporter, luminescence; 0% DMSO, 100% Δ7-dafachronic acid;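 active means activation above the mean of all tested compounds plus 3 SD, cut at about 5.5% in these data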;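 further: 100% = response to 3 µM Δ7-dafachronic acid high control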
hgDAF-12 ag: agonists of H. glycines DAF-12 nuclear receptor; AID 687014; HEK293 GAL4-hgDAF12 UAS-luciferase reporter, agonist luminescence; normalized to butyrate control; 370,000 compounds, 1.8% hits; activation, % at 6.8 µM;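 active means activation above a cutoff set at the mean of all screened compounds plus 3 SD, cut at about 10% in these data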;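 further: 0% = DMSO wells and 100% = sodium butyrate wells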
DAX1 inh-2: inhibitors of DAX1 repression of SF-1 activated StAR promoter. HEK293T StAR-luciferase reporter, SF-1/DAX-1 repression relief. inhibition, % at 6.8 µM. 370,000 compounds, 1.1% hits;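 active means inhibition above the mean over all tested compounds plus 3 SD, cut at about 3.6% in these data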;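 further: 0% = DAX-1 cells with DMSO and 100% = cells lacking DAX-1 with DMSO; higher inhibition means more luminescence from relief of DAX-1 repression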
PolyA inhibitor: blocks polyadenylation in yeast reporter cells | S. cerevisiae SKY197-pL101 polyadenylation reporter, beta-gal luminescence; efflux-impaired pdr1/pdr3 knockout yeast; score 100 = 6 SD above DMSO | activity score, % at 12 µM | 300,000 compounds, 0.02% hits | AID 1875;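 active means lowest replicate activity score at least 50, where 100 means six control SD above control mean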;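 further: yeast exposed to compound for 9 h at 30 °C; higher score means more reporter readthrough which indicates perturbed polyadenylation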
Starred values were filed as active, the others as inactive. An excerpt weighted towards active compounds, which were near 4.1% of everything screened.

What do the screens show for `Cc1ccc(-c2nc3ccccc3s2)cc1NC(=S)NC(=O)/C=C/c1ccco1`?
ssDAF-12 act: 0.5; DAX1 inh-1: 0.9; hcDAF12 agonist: 3.2; hgDAF-12 ag: 6.2; DAX1 inh-2: 1.9; PolyA inhibitor: -17.2

How did CCOc1ccc(-n2c(SCC(=O)c3ccc4ccccc4c3)nnc2-c2ccco2)cc1 do in these assays?
ssDAF-12 act: -1.6; hcDAF12 agonist: -1.9; hgDAF-12 ag: 1.0; DAX1 inh-2: -0.8

What do the screens show for `O=Nc1ccc(Br)cn1`?
ssDAF-12 act: -0.4; hcDAF12 agonist: 2.6; hgDAF-12 ag: 5.2; DAX1 inh-2: 0.1

Results for O=C(Nc1cccc(F)c1)c1ccc2ncsc2c1 ?
DAX1 inh-1: 3.0; PolyA inhibitor: -3.3

What do the screens show for `C(=NOCCc1ccccc1)c1ccncc1`?
ssDAF-12 act: 1.3*; DAX1 inh-1: 0.6; hcDAF12 agonist: 0.9; hgDAF-12 ag: 7.9; DAX1 inh-2: 0.7

How did O=C(CCSc1ccccc1Cl)Nc1cccc([N+](=O)[O-])c1 do in these assays?
ssDAF-12 act: -0.8; DAX1 inh-1: 0.5; hcDAF12 agonist: 5.4; hgDAF-12 ag: 10.5*; DAX1 inh-2: 0.8; PolyA inhibitor: 6.2

What do the screens show for `O=C(NCCc1ccc(Cl)cc1)c1ccc2c(c1)OCCO2`?
ssDAF-12 act: 0.1; DAX1 inh-1: 0.7; hcDAF12 agonist: 4.6; hgDAF-12 ag: 11.1*; DAX1 inh-2: 2.4; PolyA inhibitor: 14.7

How did COc1ccc(-c2ccc3c(=O)cc(-c4ccsc4)oc3c2)cn1 do in these assays?
ssDAF-12 act: -0.8; DAX1 inh-1: -0.2; hcDAF12 agonist: -1.3; hgDAF-12 ag: -0.6; DAX1 inh-2: 0.5

How did Cc1cccc(NC(=O)c2cc3cc([N+](=O)[O-])ccc3s2)n1 do in these assays?
ssDAF-12 act: -1.4; DAX1 inh-1: 0.3; hcDAF12 agonist: -0.4; hgDAF-12 ag: -0.2; DAX1 inh-2: 0.8; PolyA inhibitor: -4.4

How did Cc1ccc(NC(=O)N(C)c2ccccc2)cc1 do in these assays?
ssDAF-12 act: -0.1; DAX1 inh-1: 2.5; hcDAF12 agonist: 0.4; hgDAF-12 ag: 0.8; DAX1 inh-2: -0.4; PolyA inhibitor: -16.2

Results for CN1CCN(C(=O)CSc2ccc(Cl)cc2)CC1 ?
ssDAF-12 act: -0.8; DAX1 inh-1: 4.6*; hcDAF12 agonist: 2.4; hgDAF-12 ag: 8.8; DAX1 inh-2: 0.8; PolyA inhibitor: 10.9

What do the screens show for `CC(=O)Nc1ccc(NC(=O)CSc2nnc(NC(=O)C3CC3)s2)cc1`?
ssDAF-12 act: -0.7; DAX1 inh-1: 6.5*; hcDAF12 agonist: 1.7; hgDAF-12 ag: 1.6; DAX1 inh-2: -4.3; PolyA inhibitor: -16.5

How did O=C(NC1CCCC1)C(c1ccccc1)N(C(=O)c1csnn1)c1ccccc1F (stereo not given) do in these assays?
ssDAF-12 act: -0.3; DAX1 inh-1: 4.7*; hcDAF12 agonist: -0.2; hgDAF-12 ag: -0.7; DAX1 inh-2: 0.6; PolyA inhibitor: -15.2

Results for Nc1cccc(S(=O)(=O)N2CCCN(S(=O)(=O)c3ccc4c(c3)OCCO4)CC2)c1 ?
ssDAF-12 act: -1.7; hcDAF12 agonist: -1.4; hgDAF-12 ag: 2.4

How did COC(=O)[C@@H](NC(=O)N1CCC(C)CC1)C(C)C do in these assays?
ssDAF-12 act: -1.0; DAX1 inh-1: 4.9*; hcDAF12 agonist: -1.3; hgDAF-12 ag: 4.1; DAX1 inh-2: -0.3; PolyA inhibitor: -7.3

How did CC(C)(C)N(Cc1cn(Cc2ccccc2)nn1)S(=O)(=O)c1ccc(F)cc1Br do in these assays?
ssDAF-12 act: -1.3; hcDAF12 agonist: -2.0; hgDAF-12 ag: 3.6; DAX1 inh-2: -0.4

What do the screens show for `CN(C(=O)CSc1nnc(NC2CCCCC2)s1)C1CCS(=O)(=O)C1` (stereo not given)?
ssDAF-12 act: -0.6; DAX1 inh-1: 0.0; hcDAF12 agonist: -1.9; hgDAF-12 ag: -1.1; DAX1 inh-2: 0.5; PolyA inhibitor: 0.7

Results for COc1ccc(-c2cc(C(=O)NC3CCCC3)no2)cc1 ?
ssDAF-12 act: -0.3; DAX1 inh-1: 3.0; hcDAF12 agonist: 6.5*; hgDAF-12 ag: 11.9*; DAX1 inh-2: 1.5; PolyA inhibitor: -7.9

Results for Cn1ncc2c(Nc3ccc4ccccc4c3)ncnc21 ?
ssDAF-12 act: -1.6; DAX1 inh-1: 2.4; hcDAF12 agonist: 1.9; hgDAF-12 ag: 12.5*; DAX1 inh-2: 2.1; PolyA inhibitor: -32.7

What do the screens show for `CCCn1nnc(NC(=O)c2cc3ccccc3o2)n1`?
ssDAF-12 act: -0.7; DAX1 inh-1: 5.7*; hcDAF12 agonist: 3.5; hgDAF-12 ag: 9.3; DAX1 inh-2: 2.7; PolyA inhibitor: 4.1

Results for COc1ccc(CCNC(=O)Cc2c(Cl)cccc2Cl)cc1 ?
ssDAF-12 act: -1.4; DAX1 inh-1: 0.0; hcDAF12 agonist: -2.5; hgDAF-12 ag: 0.2; DAX1 inh-2: -0.2; PolyA inhibitor: 12.7

Results for COc1ccc(Nc2nc(-c3cc4cccc(OC)c4oc3=O)cs2)cc1 ?
ssDAF-12 act: -0.8; DAX1 inh-1: 3.5; hcDAF12 agonist: -1.9; hgDAF-12 ag: 4.9; DAX1 inh-2: 0.3; PolyA inhibitor: 5.6

Results for CC(C)CCN(C)C1CCN(C(=O)NCc2ccccc2)CC1 ?
ssDAF-12 act: -1.4; hcDAF12 agonist: -1.6; hgDAF-12 ag: -1.2; DAX1 inh-2: 0.7

How did Cc1ccc(N2C(=O)c3ccccc3C2Nc2ccccc2F)nc1 (stereo not given) do in these assays?
ssDAF-12 act: -1.0; DAX1 inh-1: 0.5; hcDAF12 agonist: -0.6; hgDAF-12 ag: 12.6*; DAX1 inh-2: 0.3; PolyA inhibitor: 5.3

What do the screens show for `O=C(C1CCCN1S(=O)(=O)c1cccc2ccccc12)N1CCN(c2ccccc2)CC1` (stereo not given)?
ssDAF-12 act: 2.5*; hcDAF12 agonist: -2.8; hgDAF-12 ag: -3.7; DAX1 inh-2: 0.4

What do the screens show for `CN1CCCN(Cc2cccc3ccccc23)CC1`?
ssDAF-12 act: -1.3; DAX1 inh-1: 0.3; hcDAF12 agonist: 1.9; hgDAF-12 ag: -0.4; DAX1 inh-2: 0.0; PolyA inhibitor: -10.0

What do the screens show for `COc1ccc(/C=C2/C(=O)N(c3nc4ccccc4s3)N=C2CSc2ccc(Cl)cc2)cc1`?
ssDAF-12 act: 0.7; DAX1 inh-1: 0.5; hcDAF12 agonist: 5.6*; hgDAF-12 ag: 4.4; DAX1 inh-2: 0.6; PolyA inhibitor: -9.7

Results for C=CCN1C(C(=O)OC)CN(Cc2cn(CCC3OCCO3)nn2)CCS1(=O)=O (stereo not given) ?
ssDAF-12 act: -1.1; hcDAF12 agonist: -1.1; hgDAF-12 ag: 0.9; DAX1 inh-2: 1.0

What do the screens show for `CCCCCC1CCC(C(=O)NCCN2CCOCC2)CC1` (stereo not given)?
ssDAF-12 act: -0.7; DAX1 inh-1: -0.1; hcDAF12 agonist: 0.2; hgDAF-12 ag: 2.2; DAX1 inh-2: -0.2; PolyA inhibitor: -5.9
